From PubChem BioAssay (NCI)
Compounds without any hit were thinned out: in the full panel of roughly 79,000, 15% have a hit. Values without a mark were called inactive. The source made the active and inactive calls. Rule as the data show it: active = growth inhibition above about 70%; inactive = the rest.

Assays:
[1] = NCI Yeast Anticancer Drug Screen. Data for the rad50 strain (AID 155);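 also: 0% = growth of vehicle-only cultures of the same strain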; conditions: S. cerevisiae rad50 strain growth inhibition; at 50.0 µM; stronger effect = higher value
In short: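 Cells are treated with compound, grown, and their growth is then scored against vehicle-only cultures of the same repair-deficient yeast strain.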

[2] = NCI Yeast Anticancer Drug Screen. Data for the mec2-1 strain (AID 157); conditions: S. cerevisiae mec2-1 strain, at 50.0 µM, stronger effect = higher value
In short: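 Yeast mec2-1 mutant treated with compound. Readout: growth inhibition vs vehicle controls.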

[3] = NCI Yeast Anticancer Drug Screen. Data for the sgs1 mgt1 strain (AID 161);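 also: 0% = growth of cultures given vehicle only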; conditions: S. cerevisiae sgs1 mgt1 strain, at 50.0 µM, stronger effect = higher value
In short: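 Read-out: growth inhibition vs vehicle controls. Cells: mutant yeast strain deficient in DNA damage repair.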

[4] = NCI Yeast Anticancer Drug Screen. Data for the cln2 rad14 strain (AID 165);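 also: 0% = growth equal to vehicle treated cultures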; conditions: S. cerevisiae cln2 rad14 strain, at 50.0 µM, stronger effect = higher value
In short: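 cln2 rad14 yeast strain; compound exposure; growth inhibition read vs vehicle controls.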

[5] = NCI Yeast Anticancer Drug Screen. Data for the bub3 strain (AID 167); conditions: S. cerevisiae bub3 mutant strain, at 50.0 µM, stronger effect = higher value
In short: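 Part of a panel of yeast mutants defective in DNA damage repair or cell cycle regulation. Each strain is grown with compound, and inhibition is calculated relative to solvent-treated cultures.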

[6] = NCI Yeast Anticancer Drug Screen. Data for the mlh1 rad18 strain (AID 175); conditions: S. cerevisiae mlh1 rad18 strain growth inhibition; at 50.0 µM; stronger effect = higher value
In short: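 Yeast w/ defined DNA-repair lesions; compound exposure; growth vs vehicle controls → % inhibition.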

In the case of O=c1[nH]cnc2nc(N3CCN(c4ccccc4)CC3)sc12, the growth inhibition [1] is reported as 18.8%, the growth inhibition [2] is reported as 11.4% and the growth inhibition [3] is reported as 19.8%. It also gave a growth inhibition [4] of -40.7%, a growth inhibition [5] of 4.9% and a growth inhibition [6] of 23.4%.

Work on CSCc1cc(C)ccc1NC(C)=O yielded a growth inhibition [1] of 0.5%, a growth inhibition [2] of -7.85% and a growth inhibition [3] of -0.75%. It also gave a growth inhibition [4] of -16.5%, a growth inhibition [5] of -13.2% and a growth inhibition [6] of 10.8%.

Compound O=C([O-])c1ccc(C(=O)[O-])cc1.O=C([O-])c1ccc(C(=O)[O-])cc1.[Mo+2].[Mo+2] has a growth inhibition [1] of -38.6%, a growth inhibition [2] of 18.1% and a growth inhibition [3] of 2.85%. For the same compound, the growth inhibition [4] was 9.1%, the growth inhibition [5] was -11.8% and the growth inhibition [6] was 16.6%.

With Cc1cc(C)c(NC(=O)Nc2ccccc2F)cc1C the growth inhibition [1] was 18.7%, the growth inhibition [2] was 19.6% and the growth inhibition [3] was 14.3%. The growth inhibition [4] was 24.7%, the growth inhibition [5] was 33.1% and the growth inhibition [6] was 8.85%.

N#CN=CN1CCN(c2ccccc2)CC1 showed a growth inhibition [1] of 4.8%, a growth inhibition [2] of -11.2% and a growth inhibition [3] of -0.15%. The growth inhibition [4] was -22.6%, the growth inhibition [5] was -5.4% and the growth inhibition [6] was -11.9%.

CC(C)=NNC(=O)c1ccc(Cl)cc1 gave a growth inhibition [1] of -19.1%, a growth inhibition [2] of -25.1% and a growth inhibition [3] of -18.2%. The growth inhibition [4] was 17.1%, the growth inhibition [5] was -7.85% and the growth inhibition [6] was -32.1%.

Compound CC1=CCC2(C#N)CCC1C2O (configuration not stated) has a growth inhibition [1] of 15.2%, a growth inhibition [2] of 17.8% and a growth inhibition [3] of 8.1%. For the same compound, the growth inhibition [4] was 22.4%, the growth inhibition [5] was 10.4% and the growth inhibition [6] was 17.6%.

In the case of C=C1C(=O)[C@@]23CC[C@@H]4[C@@]5(C)CCC[C@@]4(OC5=O)[C@@]2(C)CC[C@@H]1C3, the growth inhibition [1] is reported as 92.1% (active), the growth inhibition [2] is reported as 93.7% (active) and the growth inhibition [3] is reported as 93.8% (active). For the same compound, the growth inhibition [4] was 89.3% (active), the growth inhibition [5] was 93.3% (active) and the growth inhibition [6] was 92.3% (active).

Work on CC(=O)N1CCC(=O)/C(=C/c2ccccc2)C1 yielded a growth inhibition [1] of 4.95%, a growth inhibition [2] of 0% and a growth inhibition [3] of 32%. It also gave a growth inhibition [4] of 15.9%, a growth inhibition [5] of 17.6% and a growth inhibition [6] of 44%.

CC(CO)(NC(=O)c1ccccc1)C(=O)O (configuration not stated) showed a growth inhibition [1] of 13.4%, a growth inhibition [2] of 9.25% and a growth inhibition [3] of 22.5%. For the same compound, the growth inhibition [4] was 11.1%, the growth inhibition [5] was 3.45% and the growth inhibition [6] was 23.4%.

Work on CCCCCCCCCCCCCCCCCCCCCCCCCC yielded a growth inhibition [1] of -11.4%, a growth inhibition [2] of -2.55% and a growth inhibition [3] of -19.2%. The growth inhibition [4] was 19.9%, the growth inhibition [5] was -0.05% and the growth inhibition [6] was 5.6%.

With CCOC(CN(N=O)c1ccccc1C(C)C)OCC the growth inhibition [1] was -3.95%, the growth inhibition [2] was 8.9% and the growth inhibition [3] was 7%. The growth inhibition [4] was -21.9%, the growth inhibition [5] was 3.55% and the growth inhibition [6] was -4.25%.

In the case of Cc1ccc(N=N/C(=N/NC(=O)c2cc(Cl)ccc2C(=O)c2ccccc2)c2ccc(N(CCC#N)CCC#N)cc2C)cc1, the growth inhibition [1] is reported as -8.5%, the growth inhibition [2] is reported as 2.5% and the growth inhibition [3] is reported as -18.5%. It also gave a growth inhibition [4] of -2.1%, a growth inhibition [5] of -23.6% and a growth inhibition [6] of 5.2%.

Compound O=C1OC2CCCC[C@@H]2C2C[C@]34CCCCC3[C@@H](C(=O)O4)C12 (some centres not stated) has a growth inhibition [1] of 23.1%, a growth inhibition [2] of -6.85% and a growth inhibition [3] of 9.9%. The growth inhibition [4] was 15.6%, the growth inhibition [5] was 12% and the growth inhibition [6] was 42.7%.

CC(=O)C1C[C@]2(O)[C@@]3(C)CO[C@]2(C)CC1(O)C3 (some centres not stated) gave a growth inhibition [1] of 3.45%, a growth inhibition [2] of 11.4% and a growth inhibition [3] of 17.9%. It also gave a growth inhibition [4] of 7.2%, a growth inhibition [5] of 20.2% and a growth inhibition [6] of 12.9%.

With c1ccc(CCc2nccc3ccccc23)cc1 the growth inhibition [1] was 8.55%, the growth inhibition [2] was -0.55% and the growth inhibition [3] was -5.6%. It also gave a growth inhibition [4] of -0.9%, a growth inhibition [5] of 13.9% and a growth inhibition [6] of 1.1%.

CSc1cnn(CCC#N)c(=O)n1 gave a growth inhibition [1] of 16.4%, a growth inhibition [2] of 14.1% and a growth inhibition [3] of 19.9%. For the same compound, the growth inhibition [4] was 2.4%, the growth inhibition [5] was 15.7% and the growth inhibition [6] was 2.35%.

In the case of O=C(O)c1ccc(N=NC2Sc3nc4ccccc4n3C2=O)cc1 (configuration not stated), the growth inhibition [1] is reported as 16.7%, the growth inhibition [2] is reported as -13.8% and the growth inhibition [3] is reported as 15.7%. It also gave a growth inhibition [4] of -8.9%, a growth inhibition [5] of 11.2% and a growth inhibition [6] of 44.2%.

In the case of CCOC(=O)CSCCC(=O)OC, the growth inhibition [1] is reported as -1.3%, the growth inhibition [2] is reported as 3.1% and the growth inhibition [3] is reported as -0.8%. The growth inhibition [4] was -5.5%, the growth inhibition [5] was -0.05% and the growth inhibition [6] was 1.35%.

Cc1c2cccc(Br)c2c[n+]2ccccc12 gave a growth inhibition [1] of 20.9%, a growth inhibition [2] of 18.4% and a growth inhibition [3] of 39%. For the same compound, the growth inhibition [4] was -21.4%, the growth inhibition [5] was 1.3% and the growth inhibition [6] was 31.1%.

In the case of CN(C)c1ccccc1C(=O)N/N=C/c1ccc(F)cc1, the growth inhibition [1] is reported as -4.7%, the growth inhibition [2] is reported as -31.3% and the growth inhibition [3] is reported as -6.55%. It also gave a growth inhibition [4] of -13.8%, a growth inhibition [5] of -14.9% and a growth inhibition [6] of -6%.

Compound CN(/N=C/C=N/N(C)C1=NCCCCN1)C1=NCCCCN1 has a growth inhibition [1] of -13.6%, a growth inhibition [2] of -11.3% and a growth inhibition [3] of -22.2%. For the same compound, the growth inhibition [4] was 0.7%, the growth inhibition [5] was 7.55% and the growth inhibition [6] was -11.8%.

Compound Cc1c(CN(C)C)ccc2ccccc12 has a growth inhibition [1] of -6%, a growth inhibition [2] of -6.05% and a growth inhibition [3] of 3.95%. It also gave a growth inhibition [4] of -34.4%, a growth inhibition [5] of 0.6% and a growth inhibition [6] of -8.95%.

CN1c2ccccc2C(=O)NC12CCN(CCCC(=O)c1ccc(F)cc1)CC2 gave a growth inhibition [1] of 6.6%, a growth inhibition [2] of 6.95% and a growth inhibition [3] of 46.8%. For the same compound, the growth inhibition [4] was 35.6%, the growth inhibition [5] was 21.9% and the growth inhibition [6] was 7%.

Compound O=C(NC(=O)c1ccc([N+](=O)[O-])cc1)Nc1ccccc1 has a growth inhibition [1] of 10.3%, a growth inhibition [2] of -4.35% and a growth inhibition [3] of -1.4%. It also gave a growth inhibition [4] of -25.4%, a growth inhibition [5] of -14.8% and a growth inhibition [6] of 5%.

CC#Cc1c(O)c2c(c(O)c1C#CC)C(=O)c1ccccc1C2=O showed a growth inhibition [1] of -1.3%, a growth inhibition [2] of -30% and a growth inhibition [3] of -25.4%. It also gave a growth inhibition [4] of -8.95%, a growth inhibition [5] of -3% and a growth inhibition [6] of -29.8%.

Compound Cc1ccc(S(=O)(=O)Nc2nnc(CC(C)C)s2)cc1 has a growth inhibition [1] of 36.2%, a growth inhibition [2] of -6.45% and a growth inhibition [3] of 35.2%. For the same compound, the growth inhibition [4] was 28.1%, the growth inhibition [5] was 40.9% and the growth inhibition [6] was 35.9%.

Work on N#CC1C(=O)NC(=O)C(C#N)C1C1C(=O)NC2CCCCC21 (configuration not stated) yielded a growth inhibition [1] of 41.2%, a growth inhibition [2] of 5% and a growth inhibition [3] of 17.2%. It also gave a growth inhibition [4] of 23.2%, a growth inhibition [5] of 11.1% and a growth inhibition [6] of 32.8%.

For O=C1CN(c2cccc(Cl)c2)C(=O)CN1/N=C/c1ccc(O)c(O)c1, the growth inhibition [1] was -29.1%, the growth inhibition [2] was 0.15% and the growth inhibition [3] was 3.45%. For the same compound, the growth inhibition [4] was -6.95%, the growth inhibition [5] was 46% and the growth inhibition [6] was -8.9%.

Compound C=CCN1C(=O)CS/C1=N\NC(=O)c1c(C)nc2sccn12 has a growth inhibition [1] of -16.3%, a growth inhibition [2] of -4.15% and a growth inhibition [3] of -8.95%. It also gave a growth inhibition [4] of -7.4%, a growth inhibition [5] of -22.8% and a growth inhibition [6] of -28.4%.

CCN(CC)CCC(=O)N1CCc2c([nH]c3ccccc23)C1c1cccnc1 (configuration not stated) showed a growth inhibition [1] of -26.9%, a growth inhibition [2] of -18.9% and a growth inhibition [3] of -3.95%. The growth inhibition [4] was -6.7%, the growth inhibition [5] was -0.1% and the growth inhibition [6] was -28.2%.

In the case of CCOC(=O)c1cccc(NC(=O)CCl)c1, the growth inhibition [1] is reported as 43.2%, the growth inhibition [2] is reported as 30.1% and the growth inhibition [3] is reported as 37.6%. For the same compound, the growth inhibition [4] was 26%, the growth inhibition [5] was 39.9% and the growth inhibition [6] was 49.5%.

For CN(C)Cc1ccccc1COC(=O)c1ccc(Cl)cc1, the growth inhibition [1] was 12.8%, the growth inhibition [2] was 11.5% and the growth inhibition [3] was 15.1%. For the same compound, the growth inhibition [4] was 9.75%, the growth inhibition [5] was 17.4% and the growth inhibition [6] was 20.9%.

CCCCOS(=O)(=O)c1ccc([N+](C)(C)C)cc1 showed a growth inhibition [1] of 3.9%, a growth inhibition [2] of 1.75% and a growth inhibition [3] of -10.6%. The growth inhibition [4] was 12.2%, the growth inhibition [5] was 0.6% and the growth inhibition [6] was -7%.

COc1ccc(OCCO)cc1 showed a growth inhibition [1] of -10.4%, a growth inhibition [2] of -17.8% and a growth inhibition [3] of -6.85%. The growth inhibition [4] was -27.1%, the growth inhibition [5] was -22.1% and the growth inhibition [6] was -0.15%.

Cn1c(=O)c2c(nc(CCNC(=O)c3ccccc3)n2C)n(C)c1=O gave a growth inhibition [1] of -1.15%, a growth inhibition [2] of -7.75% and a growth inhibition [3] of 11.1%. The growth inhibition [4] was -27.4%, the growth inhibition [5] was 5.6% and the growth inhibition [6] was -17.1%.

Work on N#CC1=C(O)/C(=C\c2ccc(Cl)cc2)N=C1N yielded a growth inhibition [1] of -28.3%, a growth inhibition [2] of -14.3% and a growth inhibition [3] of -7.8%. The growth inhibition [4] was -13.9%, the growth inhibition [5] was -6.2% and the growth inhibition [6] was -3.35%.
